The target in assay [1] is Atrial natriuretic peptide receptor 1 (Homo sapiens) (UniProt P16066). Put plainly: Natriuretic polypeptide receptor (hNpr1) antagonism - Pilot screen (AID 1347049; calls by dose curve;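 further: agonist-evoked cGMP luminescence read 20 min after hNppA addition; series mostly up to about 58 µM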). The method, boiled down:
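cGMP-sensor HEK293/hNpr1 cells, 1500/well, plated overnight at 37C. 2% GloSensor reagent, 2 h RT. Compound (23 nL pin transfer) 30 min RT, baseline luminescence pre-read. 0.1 nM hNppA, 20 min RT, post-read.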

Assay [2] addresses Atrial natriuretic peptide receptor 2 (Homo sapiens) (UniProt P20594). Put plainly: Natriuretic polypeptide receptor (hNpr2) antagonism - Pilot subtype selectivity assay (AID 1347050; calls by dose curve; further: potency means the concentration at half of the fitted maximal effect). The method in brief:
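Luminescence from a genetically encoded cGMP luciferase biosensor in hNpr2-expressing HEK293 cells is read before and 20 min after adding 1 nM hNppC. Test compounds, in interplate 1:5 titrations, are added 30-50 min ahead of the agonist.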

Assay [3] in a line: NS1 protein of Zika virus - qHTS assay to identify small molecule inhibitors in human HEK 293 cells (AID 1347053). Further: series mostly up to about 46 µM; nearly all actives have a fitted effect of over 55% in size. The method, boiled down: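 Read-out is a two-antibody TR-FRET for ZIKV NS1, normalized between uninfected cells and infected cells. Compound added 1 h before MR766 infection at MOI 0.5; human HEK 293 cells incubated 24 h, 37 C.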
The target of assay [4] is T1, Tyrosine-protein phosphatase non-receptor type substrate 1 (Homo sapiens) + Leukocyte surface antigen CD47 (Homo sapiens) (UniProt P78324+Q08722). Put plainly: CD47-SIRPalpha protein protein interaction - LANCE assay qHTS validation (AID 1347057; active means well fitted curve in the direction sought with a large enough effect in the signal ratio, with a control signal flat, not every such curve was filed as active; the % refers to the signal ratio; further: series mostly up to about 38 µM). The method, boiled down: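 Inhibition of soluble CD47/SIRPalpha ectodomain association by titrated compounds, measured as 665/615 nm time-resolved FRET ratio after sequential 30 min room-temperature incubations.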
T1 sequence (P78324 whole entry, looked up, the tested form may be a part): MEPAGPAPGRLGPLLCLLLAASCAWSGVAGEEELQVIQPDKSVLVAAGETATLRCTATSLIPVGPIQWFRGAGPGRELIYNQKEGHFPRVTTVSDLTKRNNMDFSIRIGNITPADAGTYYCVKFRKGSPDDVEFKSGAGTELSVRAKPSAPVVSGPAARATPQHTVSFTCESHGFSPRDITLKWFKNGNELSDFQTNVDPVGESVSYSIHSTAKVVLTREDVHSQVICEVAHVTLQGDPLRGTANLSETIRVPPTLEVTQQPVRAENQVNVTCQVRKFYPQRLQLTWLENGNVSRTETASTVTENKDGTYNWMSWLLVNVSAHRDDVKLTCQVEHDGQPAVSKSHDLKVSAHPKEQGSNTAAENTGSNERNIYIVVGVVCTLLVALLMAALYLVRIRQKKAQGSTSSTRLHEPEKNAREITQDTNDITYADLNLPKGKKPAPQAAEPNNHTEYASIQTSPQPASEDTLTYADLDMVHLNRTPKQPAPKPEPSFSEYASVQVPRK
T1 sequence (Q08722 whole entry, looked up, the tested form may be a part): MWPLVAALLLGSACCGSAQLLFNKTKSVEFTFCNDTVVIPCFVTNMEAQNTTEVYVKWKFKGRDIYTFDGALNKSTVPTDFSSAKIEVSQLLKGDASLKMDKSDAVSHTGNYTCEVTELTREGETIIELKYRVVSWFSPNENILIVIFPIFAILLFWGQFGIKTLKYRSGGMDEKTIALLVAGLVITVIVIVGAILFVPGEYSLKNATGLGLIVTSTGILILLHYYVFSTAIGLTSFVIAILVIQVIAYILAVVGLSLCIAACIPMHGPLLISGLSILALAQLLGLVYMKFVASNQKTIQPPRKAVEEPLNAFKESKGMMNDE
A general note: TR-FRET usually uses a lanthanide donor and a delayed reading to cut background.

Assay [5] has as its target T1, Tyrosine-protein phosphatase non-receptor type substrate 1 (Homo sapiens) + Leukocyte surface antigen CD47 (Homo sapiens). Put plainly: CD47-SIRPalpha protein protein interaction - HTRF assay qHTS validation (AID 1347058; active means well fitted curve in the direction sought with a large enough effect in the signal ratio, not every such curve was filed as active; the % refers to the signal ratio; further: series mostly up to about 38 µM). The method in brief:
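Soluble extracellular domains (6His-CD47, Avi-tag-biotinylated SIRPalpha) in PBS pH 7.4 with 0.05% IGEPAL CA-630. Compounds were preincubated 30 min at RT with CD47 and anti-His-Eu, then SIRPalpha and SAV-XL665 were added. TR-FRET 665/615 ratio.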

Assay [6] has the same target. Put plainly: CD47-SIRPalpha protein protein interaction - Alpha assay qHTS validation (AID 1347059).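 Further: bead proximity luminescence from CD47 binding SIRPalpha after compound preincubation with SIRPalpha.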 The method, boiled down:
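SIRPalpha-biotin 25 nM + cpd, 30 min RT, dark; add CD47-His 12.5 nM, 30 min; add Ni-NTA/SAV beads 10 ug/mL, 30 min; AlphaScreen. Buffer PBS pH 7.4 + 0.05% IGEPAL CA-630. Non-biotinylated SIRPalpha as control inhibitor.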

Assay [7] concerns the target Parathyroid hormone/parathyroid hormone-related peptide receptor (Homo sapiens) (UniProt Q03431). Put plainly: qHTS for PTHR1 Agonists: Optimization Screen against the NCGC LOPAC library (AID 1347079).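 Further: GloSensor cAMP luminescence in HEK-293 GP2 cells expressing human PTHR1 with IBMX.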 The method, boiled down:
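HEK-293 GP2 cells, PTHR1 + GloSensor cAMP; 3000 cells/well, o/n. Luciferin + IBMX 0.5mM each (stock), 1 hr 37C. Cpd titration, 1 hr 37C. Lum after 15 min RT. Ctrl M-PTH(1-15) top 10uM.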
Background: In qHTS, concentration-response curves come from the screen itself.

Assay [8] in a line: qHTS of pediatric cancer cell lines to identify multiple opportunities for drug repurposing: Primary screen for SJ-GBM2 cells (AID 1347091). The method in brief:
(§1)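 Viability measured as metabolically active cells via CellTiter-Glo luminescence following 48 hours of compound exposure, 11-point dilutions in confirmatory testing. 500-1,000 cells/well plated 5 hours before dosing; controls were DMSO and 2.3 µM bortezomib.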

The nature of assay [9]: qHTS of pediatric cancer cell lines to identify multiple opportunities for drug repurposing: Primary screen for A673 cells (AID 1347092). Further: nearly all actives have a fitted effect of over 45% in size. Further: potency means the concentration at half of the fitted maximal effect. The method in brief: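 Cells are plated, rested 5 h, dosed by pintool, incubated 48 h, then lysed with CellTiter-Glo and read by luminescence. DMSO is the neutral control; bortezomib at 2.3 uM final is the positive control.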
Assay [10] is described as follows: qHTS of pediatric cancer cell lines to identify multiple opportunities for drug repurposing: Primary screen for SK-N-MC cells (AID 1347093). Further: potency means the concentration at half of the fitted maximal effect. The method, boiled down: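 Metabolically active cells were quantified by ATP-dependent luminescence (CellTiter-Glo, 15 min at room temperature) following 48 h treatment. Cells had been plated at 500-1,000 per well and settled for 5 h beforehand.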

Assay [11] can be described thus: qHTS of pediatric cancer cell lines to identify multiple opportunities for drug repurposing: Primary screen for BT-37 cells (AID 1347094). Further: series mostly up to about 57 µM. The method, boiled down: (§2)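 Following a 5-hour attachment period, cells at 500-1,000/well received compounds and were cultured for 48 hours. CellTiter-Glo was added and luminescence read to estimate viable, metabolically active cells.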

A short description of assay [12]: qHTS of pediatric cancer cell lines to identify multiple opportunities for drug repurposing: Primary screen for NB-EBc1 cells (AID 1347095). The method, boiled down:
as §2

Assay [13] in a line: qHTS of pediatric cancer cell lines to identify multiple opportunities for drug repurposing: Primary screen for U-2 OS cells (AID 1347096). Further: nearly all actives have a fitted effect of over 50% in size. The method in brief:
(§3)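 Viability after 48 h compound treatment at 37C, 500-1,000 cells/well, read as ATP luminescence with CellTiter-Glo. Primary screens used 11-point (MIPE, 0.78 nM-46 µM) or 8-point (NPC, 0.59 nM-46 µM) final concentrations; follow-up screens used 11-point dilutions.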

Assay [14] in a line: qHTS of pediatric cancer cell lines to identify multiple opportunities for drug repurposing: Primary screen for Saos-2 cells (AID 1347097). Further: nearly all actives have a fitted effect of over 40% in size. The method in brief:
as §2

Assay [15] can be described thus: qHTS of pediatric cancer cell lines to identify multiple opportunities for drug repurposing: Primary screen for SK-N-SH cells (AID 1347098). Further: nearly all actives have a fitted effect of over 65% in size. Further: potency means the concentration at half of the fitted maximal effect. The method in brief:
(§4)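 Cells (500-1,000/well) rested 5 h, then received compounds for 48 h; metabolically active cells were measured by CellTiter-Glo luminescence. Final concentrations spanned up to 46 µM (MIPE, 11-point) or 0.59 nM-46 µM (NPC, 8-point) in primary screens, 11-point in follow-ups.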

Assay [16] is described as follows: qHTS of pediatric cancer cell lines to identify multiple opportunities for drug repurposing: Primary screen for NB1643 cells (AID 1347099). Further: nearly all actives have a fitted effect of over 50% in size. The method, boiled down: as §2
Assay [17] in a line: qHTS of pediatric cancer cell lines to identify multiple opportunities for drug repurposing: Primary screen for LAN-5 cells (AID 1347100). The method, boiled down:
as §3

Assay [18] can be described thus: qHTS of pediatric cancer cell lines to identify multiple opportunities for drug repurposing: Primary screen for BT-12 cells (AID 1347101). Further: nearly all actives have a fitted effect of over 25% in size. The method, boiled down: as §4
Assay [19] can be described thus: qHTS of pediatric cancer cell lines to identify multiple opportunities for drug repurposing: Primary screen for TC32 cells (AID 1347089). Further: nearly all actives have a fitted effect of over 60% in size. The method, boiled down: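 Measured quantity: luminescence from CellTiter-Glo, reflecting metabolically active TC32 cells following 48 h of compound. Curves came straight from multi-point titrations, with 8 or 11 points in primary and 11 in confirmatory screening.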

The nature of assay [20]: qHTS of pediatric cancer cell lines to identify multiple opportunities for drug repurposing: Primary screen for DAOY cells (AID 1347090). Further: series mostly up to about 46 µM; nearly all actives have a fitted effect of over 55% in size. The method, boiled down:
as §1

Results filed as inconclusive are left out. Activity calls are given as the source filed them. Unless noted, the call rests on the fitted dose curve; in most records, active means well fitted curve in the direction sought with a large enough effect; inconclusive means small, poorly fitted or top-dose-only effect, or another doubt; inactive means no such curve, though single readings can be large; an effect the other way counts as inactive or inconclusive.

Atrial natriuretic peptide receptor 2 (Homo sapiens), sequence (P20594 whole entry, looked up): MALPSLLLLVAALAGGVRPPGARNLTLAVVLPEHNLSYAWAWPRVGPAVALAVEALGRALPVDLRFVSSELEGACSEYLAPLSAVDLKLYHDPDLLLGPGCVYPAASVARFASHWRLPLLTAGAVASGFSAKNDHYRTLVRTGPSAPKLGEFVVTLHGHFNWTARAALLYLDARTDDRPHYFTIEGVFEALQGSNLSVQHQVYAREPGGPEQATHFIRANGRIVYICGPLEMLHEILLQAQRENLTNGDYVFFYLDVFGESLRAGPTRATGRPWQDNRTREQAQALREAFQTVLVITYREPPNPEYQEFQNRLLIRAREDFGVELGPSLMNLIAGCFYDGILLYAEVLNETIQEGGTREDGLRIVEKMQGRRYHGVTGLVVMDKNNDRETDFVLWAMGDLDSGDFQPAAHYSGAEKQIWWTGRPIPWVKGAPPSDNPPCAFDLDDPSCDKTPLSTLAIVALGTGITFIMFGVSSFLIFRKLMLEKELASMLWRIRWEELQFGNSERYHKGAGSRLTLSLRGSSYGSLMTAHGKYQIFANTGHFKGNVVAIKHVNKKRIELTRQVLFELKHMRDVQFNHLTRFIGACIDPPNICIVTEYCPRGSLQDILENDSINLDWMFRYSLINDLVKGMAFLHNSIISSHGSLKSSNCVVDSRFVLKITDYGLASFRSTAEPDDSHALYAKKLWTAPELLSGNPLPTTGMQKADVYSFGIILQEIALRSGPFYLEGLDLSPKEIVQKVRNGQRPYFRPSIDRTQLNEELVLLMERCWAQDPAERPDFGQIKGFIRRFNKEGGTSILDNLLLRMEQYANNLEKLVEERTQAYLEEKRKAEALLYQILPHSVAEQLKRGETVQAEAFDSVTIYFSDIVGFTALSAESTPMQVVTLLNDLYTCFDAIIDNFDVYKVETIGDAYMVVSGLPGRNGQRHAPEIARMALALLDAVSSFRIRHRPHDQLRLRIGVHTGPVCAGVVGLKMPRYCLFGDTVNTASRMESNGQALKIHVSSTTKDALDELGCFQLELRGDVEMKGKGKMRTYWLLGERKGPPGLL
Atrial natriuretic peptide receptor 1 (Homo sapiens), sequence (P16066 whole entry, looked up): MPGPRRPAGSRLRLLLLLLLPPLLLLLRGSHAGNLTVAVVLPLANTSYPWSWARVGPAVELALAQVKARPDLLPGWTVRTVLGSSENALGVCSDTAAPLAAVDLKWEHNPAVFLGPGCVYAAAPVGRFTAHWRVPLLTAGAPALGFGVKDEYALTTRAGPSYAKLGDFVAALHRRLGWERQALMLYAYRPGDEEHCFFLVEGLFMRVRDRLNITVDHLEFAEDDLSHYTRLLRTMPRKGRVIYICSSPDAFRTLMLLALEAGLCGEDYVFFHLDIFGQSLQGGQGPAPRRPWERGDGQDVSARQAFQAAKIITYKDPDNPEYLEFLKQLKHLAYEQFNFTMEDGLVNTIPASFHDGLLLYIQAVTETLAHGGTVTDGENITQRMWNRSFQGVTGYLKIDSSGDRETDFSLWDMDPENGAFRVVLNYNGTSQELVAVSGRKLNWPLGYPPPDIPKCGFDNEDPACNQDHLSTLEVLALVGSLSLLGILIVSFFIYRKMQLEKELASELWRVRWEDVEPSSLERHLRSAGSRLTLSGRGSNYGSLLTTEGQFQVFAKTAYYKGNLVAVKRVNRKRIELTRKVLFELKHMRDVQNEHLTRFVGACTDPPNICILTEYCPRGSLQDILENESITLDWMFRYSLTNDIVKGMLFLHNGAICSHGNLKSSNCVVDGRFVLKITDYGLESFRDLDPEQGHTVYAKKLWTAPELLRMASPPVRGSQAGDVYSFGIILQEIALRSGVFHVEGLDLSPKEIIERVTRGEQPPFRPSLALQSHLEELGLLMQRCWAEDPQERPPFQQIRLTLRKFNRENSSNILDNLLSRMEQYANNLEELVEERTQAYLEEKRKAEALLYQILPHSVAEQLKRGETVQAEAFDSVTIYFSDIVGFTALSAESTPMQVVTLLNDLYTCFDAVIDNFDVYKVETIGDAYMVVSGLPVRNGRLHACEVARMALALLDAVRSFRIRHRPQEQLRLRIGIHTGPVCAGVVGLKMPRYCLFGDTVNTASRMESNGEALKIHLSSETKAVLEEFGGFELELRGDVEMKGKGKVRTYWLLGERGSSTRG
Parathyroid hormone/parathyroid hormone-related peptide receptor (Homo sapiens), sequence (Q03431 whole entry, looked up): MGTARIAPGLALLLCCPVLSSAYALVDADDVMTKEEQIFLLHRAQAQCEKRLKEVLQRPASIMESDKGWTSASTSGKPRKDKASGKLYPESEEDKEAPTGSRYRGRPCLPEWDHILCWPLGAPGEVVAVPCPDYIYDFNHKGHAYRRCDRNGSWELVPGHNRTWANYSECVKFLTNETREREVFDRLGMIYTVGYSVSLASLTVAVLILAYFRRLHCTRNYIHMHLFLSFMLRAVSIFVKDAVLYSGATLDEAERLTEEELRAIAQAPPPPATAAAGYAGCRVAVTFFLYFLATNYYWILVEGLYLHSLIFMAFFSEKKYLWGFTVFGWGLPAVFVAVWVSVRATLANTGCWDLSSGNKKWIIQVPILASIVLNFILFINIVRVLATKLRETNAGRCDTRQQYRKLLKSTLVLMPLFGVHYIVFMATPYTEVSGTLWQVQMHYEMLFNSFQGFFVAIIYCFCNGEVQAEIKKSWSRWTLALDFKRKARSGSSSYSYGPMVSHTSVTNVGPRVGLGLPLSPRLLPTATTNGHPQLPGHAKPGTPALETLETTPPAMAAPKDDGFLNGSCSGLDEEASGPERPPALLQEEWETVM

For `NCCS(=O)(=O)O`, the Potency entry in assay [1], in assay [2], in assay [3], in assay [6], in [7] and in [8] was “inactive” throughout. In addition, the Potency result in assay [9], in [10], in [11], in [12], in [13] and in assay [14] was “inactive” each time. Besides, the Potency entry in [15], in [16], in [17] and in assay [18] was “inactive” each time. For the same molecule, the result in assay [4] and in [5] was inactive.
As for `Cc1ccc(C(=O)Nc2ccc(S(=O)(=O)O)c3cc(S(=O)(=O)O)cc(S(=O)(=O)O)c23)cc1NC(=O)c1cccc(NC(=O)Nc2cccc(C(=O)Nc3cc(C(=O)Nc4ccc(S(=O)(=O)O)c5cc(S(=O)(=O)O)cc(S(=O)(=O)O)c45)ccc3C)c2)c1`, the Potency entry in assay [1], in [2], in assay [3], in assay [6], in assay [7] and in assay [8] was “inactive” in each case. Also, the Potency entry in assay [9], in assay [10], in assay [11], in assay [12], in assay [13] and in assay [14] was “inactive” each time. Further, the Potency entry in assay [15], in assay [16], in [17] and in assay [18] was “inactive” throughout. Also, the result in assay [4] was inactive.
Consider `CN1CCC(=C2c3ccccc3C=Cc3ccccc32)CC1`, for which the Potency result in [1], in assay [3], in assay [6], in assay [7], in assay [19] and in assay [20] was “inactive” in each case. The Potency entry in assay [8], in assay [12] and in [13] was “inactive” in each case. For the same molecule, the Potency in [2] was 11.7 µM (active); in assay [9] it was 18.7 µM (active); in assay [15], 24.1 µM (active). The result in [4] was inactive.
For `CCC1(C)CC(=O)NC1=O` (stereo unspecified), the Potency result in assay [1], in assay [2], in [3], in [6], in [7] and in [8] was “inactive” each time. For the same molecule, the Potency result in [9], in assay [10], in assay [11], in assay [12], in [13] and in assay [14] was “inactive” in each case. In addition, the Potency result in assay [15], in assay [16], in [17] and in [18] was “inactive” in each case. Moreover, the outcome in [4] and in [5] was inactive.
With `OCCN(CCO)c1nc(N2CCCCC2)c2nc(N(CCO)CCO)nc(N3CCCCC3)c2n1`, the Potency result in assay [1], in [2], in assay [3], in assay [6], in [7] and in assay [19] was “inactive” each time. Also, the Potency entry in assay [8], in [11], in [12], in assay [13], in assay [16] and in [17] was “inactive” throughout. Moreover, the Potency in assay [10] was 23.5 µM (active).
For the molecule `COc1cc2nc(N3CCN(C(=O)C4COc5ccccc5O4)CC3)nc(N)c2cc1OC` (stereo unspecified), the Potency entry in assay [1], in [2], in assay [3], in assay [6], in assay [7] and in [12] was “inactive” each time. Besides, the Potency entry in assay [13] and in assay [17] was “inactive” in each case. The outcome in assay [4] and in [5] was inactive. Also, the Potency in [9] was 18.7 µM (active); in assay [10], 29.6 µM (active); in [15], 19.2 µM (active).
As to `O=C(CCCN1CCC(O)(c2ccc(Cl)cc2)CC1)c1ccc(F)cc1`, the Potency entry in [1], in assay [2], in assay [3], in [6], in assay [7] and in assay [9] was “inactive” throughout. For the same molecule, the Potency result in [10], in assay [11], in assay [12], in [13], in assay [14] and in assay [16] was “inactive” throughout. Besides, the outcome in [4] and in [5] was inactive.

Values taken from PubChem BioAssay (NCATS).
